IDH1 R132H inh – inhibitors of human mutant IDH1 R132H; 390,000 tested, 0.093% active; O75874; AID 602179; Potency, µM (top dose mostly 76.6 µM), hits mostly inhibitors; IDH1-R132H enzyme, NADPH consumption, diaphorase/resazurin fluorescence; also: nearly all actives have a fitted effect of over 65% in size
Target sequence (O75874 whole entry R132H, stated change not applied): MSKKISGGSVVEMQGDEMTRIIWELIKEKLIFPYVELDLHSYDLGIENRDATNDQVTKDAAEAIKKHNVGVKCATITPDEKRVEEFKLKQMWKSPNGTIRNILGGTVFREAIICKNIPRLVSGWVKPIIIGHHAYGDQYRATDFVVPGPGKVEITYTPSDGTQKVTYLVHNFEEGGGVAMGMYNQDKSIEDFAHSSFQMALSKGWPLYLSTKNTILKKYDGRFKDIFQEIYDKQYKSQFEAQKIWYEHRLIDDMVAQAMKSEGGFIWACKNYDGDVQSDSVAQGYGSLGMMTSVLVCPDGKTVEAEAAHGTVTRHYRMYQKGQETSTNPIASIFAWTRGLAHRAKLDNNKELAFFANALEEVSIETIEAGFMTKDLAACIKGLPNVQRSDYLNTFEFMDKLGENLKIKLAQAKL
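IDH1-R132H (0.5 ug/mL dispensed) in pH 7.5 Tris buffer was preincubated 30 min with compound, then given a substrate mix of 0.016 mM NADPH and 2 mM alpha-KG for 80 min at room temperature; remaining NADPH was read by diaphorase/resazurin fluorescence.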
Nrf2 activator – activates Nrf2 signaling; AREc32 ARE-luciferase reporter (MCF7-derived line), luminescence, 24 h; Potency, µM (titrated, usually from 46.1 µM), most hits filed as activators; 410,000 tested, 0.31% active; also: nearly all actives have a fitted effect of over 65% in size
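ARE-driven firefly luciferase activity in AREc32 cells measured after a 24 hr compound exposure at 37 deg C, using Steady-Glo reagent and a 30 min room-temperature hold.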
A549 tox – A549 cytotoxicity, counter-screen for Nrf2 inhibitors | A549 ARE-Fluc cells, CellTiter-Fluor viability, 18-24 h | Potency, µM (doses to about 46 µM), most hits filed as inhibitors | 390,000 tested, 0.16% active | AID 504648
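A549 ARE_Fluc cells in 5% FBS OPTI-MEM were exposed to compounds in concentration-response for 18-24 h at 37 deg C. Viability was read by CellTiter-Fluor fluorescence (Ex 405/Em 525) after 30 min, before the luciferase read.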
Nrf2 inh – inhibitors of Nrf2 signaling; A549 ARE-Fluc reporter, luciferase luminescence, 18-24 h; Potency, µM (doses to about 46 µM), hits mostly inhibitors; 360,000 tested, 2.1% active; also: nearly all actives have a fitted effect of over 60% in size
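A549 ARE_Fluc cells (5000/well, 5% FBS OPTI-MEM) pre-incubated 2 h, then treated with compounds 18-24 h at 37C/5% CO2 in concentration-response. CellTiter-Fluor viability read first; BugLite luciferase luminescence after 15 min at room temperature gives Nrf2 activity.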
ELG1 repair inh – inhibitors of ELG1-dependent DNA repair in HEK293T cells; AID 504467; HEK293T ELG1-luciferase reporter, luminescence, 16 h; DNA damage induced by 5-fluorouridine; 330,000 tested, 2.3% active; Potency, µM (top dose mostly 46.1 µM), most hits filed as inhibitors; also: nearly all actives have a fitted effect of over 55% in size
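Reporter activity after DNA damage by 5-fluorouridine is monitored. Compound-treated cells incubate 16 hr at 37 °C, then ONE-Glo is added for 30 min before luminescence reading.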
Each line names hits and unclear results; the compound was inactive in the other large screens. This is a sample that favours compounds with a hit; in the whole collection about 3.8% have one here. Calls follow the shape of the dose curve; as a rule, active = well fitted curve in the direction sought with a large enough effect; inconclusive = small, poorly fitted or top-dose-only effect, or another doubt; inactive = no such curve, though single readings can be large; an effect the other way counts as inactive or inconclusive.

O=C(/C=C/c1ccccc1)Nc1ccc(CN2CCOCC2)cc1	ELG1 repair inh inconclusive
COc1ccc(NC(=O)CC2C(=O)N(C)C(=S)N2CCc2ccc(F)cc2)cc1 (stereo not given)	A549 tox inconclusive, Nrf2 inh 23µM, ELG1 repair inh inconclusive
CCCNC(=O)Cn1nc(-c2ccc(C)c(C)c2)c2cnc3ccc(F)cc3c21	Nrf2 inh inconclusive (no result: ELG1 repair inh)
COc1ccccc1CNC(=O)c1c[nH]c2ccc(S(=O)(=O)Nc3cc(C)cc(C)c3)cc2c1=O	none (no result: Nrf2 inh, ELG1 repair inh)
Cc1nn(C)c(C)c1CNC(=O)c1cc2n(n1)C(C(F)(F)F)CC(c1cccs1)N2 (stereo not given)	Nrf2 inh 18µM
Cn1c(NCc2ccco2)nc2c1c(=O)n(Cc1ccc(Br)cc1)c(=O)n2C	Nrf2 inh inconclusive, ELG1 repair inh 18µM
CCC(=O)NNC(=O)Cc1c(C)n(C(=O)c2ccc(Cl)cc2)c2ccc(OC)cc12	none
Cc1ccc(Cl)cc1Nc1nc(-c2sc(NC(=O)C(C)(C)C)nc2C)cs1	Nrf2 inh 12µM
Fc1cccc(CN2CCc3nc(Nc4ccc5c(c4)OCCO5)ncc3C2)c1F	none (no result: Nrf2 inh, ELG1 repair inh)
Cc1ccc(NC(=O)c2ccc(OCc3c(C)noc3C)cc2)c(C)c1	Nrf2 inh 23µM
COc1ccc([N+](=O)[O-])cc1NC(=O)C(C)Sc1ccccc1 (stereo not given)	none
O=C(Cn1sc2ccccc2c1=O)NC12CC3CC(CC(C3)C1)C2	Nrf2 activator 12.6µM, ELG1 repair inh inconclusive
S=C(NCc1ccco1)Nc1cccc(Cl)c1Cl	ELG1 repair inh 15µM
O=C(Nc1cccnc1)c1sc(Nc2ccccc2)nc1-c1ccccc1	ELG1 repair inh inconclusive
CCN(CCCNC(=O)c1nn(-c2ccc(OC)c(Cl)c2)c(=O)c2c1c1ccccc1n2C)c1ccccc1	none (no result: ELG1 repair inh)
C=CCn1cc(C(=O)OC)c(=O)c2cc(S(=O)(=O)N3CCCCCC3)ccc21	none
O=[N+]([O-])c1ccc(/C=N/Nc2nc(N3CCCCC3)nc(N3CCCCC3)n2)cc1	none
Cc1cccc(C(=O)N2CCc3cc(CNC(=O)c4cc5ccccc5[nH]4)ccc32)c1	none (no result: Nrf2 inh, ELG1 repair inh)
COCCn1c(SCC(=O)c2c[nH]c3ccccc23)nnc1-c1ccncc1	none
COc1cccc(Sc2nc(N(C)C)ncc2S(=O)(=O)c2ccc(Cl)cc2)c1	none (no result: IDH1 R132H inh, Nrf2 activator, ELG1 repair inh)
COc1ccc(COc2cc(-c3cccc(OC)c3)nc3ccc(NC(=O)c4ccc(OC)cc4)cc23)cc1	ELG1 repair inh 4.1µM
Cc1cc2c(s1)c1cnn(Cc3ccc(SC(F)(F)F)cc3)c(=O)c1n2C	none (no result: IDH1 R132H inh, Nrf2 activator, ELG1 repair inh)
CC12CCC=CC1C(c1ccc3ccccc3c1Br)N(Cc1ccccc1)C2=O (stereo not given)	Nrf2 inh inconclusive (no result: IDH1 R132H inh, Nrf2 activator, ELG1 repair inh)
N#Cc1c(N)nc(SCc2ccncc2)c(C#N)c1-c1cccs1	Nrf2 inh 23µM, ELG1 repair inh 5.2µM
Cc1nc2c(nc1C)C(=O)c1ccccc1C2=O	A549 tox inconclusive, Nrf2 inh 16.4µM (no result: ELG1 repair inh)
COc1ccc(NC(=O)c2ccc3c(c2)NC(=O)CS3)cc1S(=O)(=O)Nc1ccc(Br)cc1	ELG1 repair inh 12µM
O=C(Nc1ccc(N2CCOCC2)nc1)c1ccc(Cl)cc1	Nrf2 inh 21µM
CC1CCC(NC(=O)c2cccc(S(=O)(=O)N3CCN(C)CC3)c2)CC1 (stereo not given)	ELG1 repair inh inconclusive
O=C(N/N=C/c1ccccn1)c1ccc(NC(=O)c2cccc([N+](=O)[O-])c2)cc1	ELG1 repair inh 16.4µM
CN1CCN(c2ccc(NC(=O)COc3ccccc3Cl)cc2)CC1	none (no result: Nrf2 inh)
Cc1c(C(=O)N2CCOCC2)sc2ncnc(N3CCc4ccccc4C3)c12	none (no result: Nrf2 inh)
COc1ccc(-c2nc(NC(=O)C3CCN(c4nc5ccccc5o4)CC3)sc2C)cc1	A549 tox inconclusive, Nrf2 inh inconclusive, ELG1 repair inh 12µM
Cc1cc(-c2csc3nc[nH]c(=S)c23)cc(C)c1C	A549 tox inconclusive, Nrf2 inh 23.1µM
CN(C)C(=O)c1cccc(-c2cccc3nccn23)c1	none (no result: IDH1 R132H inh, A549 tox, Nrf2 inh, ELG1 repair inh)

Bioassay records as filed in PubChem.
